Measurements published in PubChem BioAssay AID1347416 (National Center for Advancing Translational Sciences (NCATS), 2020).
In all, about 4,100 compounds went through this assay and about 1,600 (39%) were called active. About 25% were inconclusive and are not listed. Calls follow the shape of the dose curve; as a rule, active = well fitted inhibition curve with a large enough effect; inconclusive = small, poorly fitted or top-dose-only effect; inactive = no such curve, though single readings can be large or run the other way. Some of the results follow.

assay: qHTS Validation assay for Inhibitors of Plasmodium falciparum Dd2 growth in vitro; also: nearly all actives have a fitted effect of over 70% in size; conditions: P. falciparum Dd2 in RBCs, SYBR Green growth, 72 h; series mostly up to 28.7 µM
From the text: Malaria, a parasitic disease spread to humans through the bite of a Plasmodium infected Anopheles mosquito, continues to be a global health burden affecting millions of people, with an estimated 228 million cases and 405,000 deaths in 2018. Concerns about safety and limitations of current antimalarial treatments strongly emphasize the need to develop new therapeutic options. The scarce number of chemotypes and validated drug targets with efficacy against the liver stage, have hindered development of new antimalarials. To address this, a chemoprophylactic drug discovery effort was conducted through a combined phenotypic high-throughput asexual blood stage and liver stage screen, providing a robust foundation to identify liver-stage active lead chemotypes. Compounds were initially screened against Plasmodium falciparum Dd2 strain parasites using a in vitro SYBRGreen-1 based 72 hr proliferation assay to identify novel chemotypes to advance to liver stage assays. NIH/NCATS Early Translation Branch Assay Submitter (PI): Anton Simeonov Ph.D.
[…] Assay Protocol: PROTOCOL TABLE (as described by Inglese et al., 2007) SEQUENCE No. (e.g., 1, 2, 3, etc.); PARAMETER (e.g., Cells, Incubation, Reagent, etc.); VALUE; DESCRIPTION SEQUENCE, Parameter, Description 1; Reagent; 3 uL complete malaria growth medium, 1536 TC treated Black clear bottom plate 2; Controls; 23 nL positive control artesunate (300 nM final) to column 1; Neutral control DMSO to columns 2-4 3; Compound; 23 nL of compounds in dose response concentration (29 uM to 0.5 nM final) 4; Reagent; 5 uL malaria infected red blood cells (2.5% hematocrit final, 0.3% parasitemia 5; Time; 72 hours at 37C (5% O2, 5% CO2, 90% N2; 95% Rh) 6; Reagent; 2 uL lysis buffer/SYBRGreen-1, 25 sec shake immediately following dispense 7; Time; ~16 hours at 37C (5% O2, 5% CO2, 90% N2; 95% Rh) 8; Detector; EnVision (PerkinElmer) bottom read at 485/14nm excitation and 535/25 nm emission NOTES (numbers refer to sequence above): 1; Complete Malaria Growth Media: 1X RPMI-1640 w/L-glutamine, 5.5g/L Albumax II, 367 uM Hypoxanthine, 25 mM HEPES, 0.25% Sodium Bicarbonate, 35 uM Gentamicin sulfate 2; Controls were added using the Kalypsis Pintool (Wako USA) equipped with 1536 pinhead 3; Compounds were added in a 7-point, titration with a high final concentration of 29 uM by Pintool from seven inter-plate titrations of library plates and two DMSO control plates at the beginning and end (see Yasgar et al., 2008). 4; Red blood cells infected with Plasmodium falciparum Dd2 parasites were used. 6; Lysis buffer: 20 mM Tris-HCl, 10 mM EDTA, 0.16% Saponin, 1.6% Triton-X, 10X SYBR Green. REFERENCE: Inglese J, Shamu CE, Guy RK. 2007. Reporting data from high-throughput screening of small-molecule libraries. Nat Chem Biol. doi:10.1038/nchembio0807-438 Yasgar A, Shinn P, Jadhav A, Auld D, Michael S, Zheng W, Austin CP, Inglese J, Simeonov A. 2008. Compound Management for Quantitative High-Throughput Screening. J Lab Autom 13:79-89. doi:10.1016/j.jala.2007.12.004
Potency is read from the fitted curve at half-maximal effect.

Potency, inactive:
O=C(CSc1ncn[nH]1)Nc1ccnc2ccccc12, COc1ccc(S(=O)(=O)N2CCC(CC(=O)NCc3ccccc3)C2)cc1 (stereo not drawn), O=C(NC[C@H]1OC[C@@H](NCc2ccccc2F)[C@@H]1O)Nc1ccccc1, Cc1ccncc1C(=O)NCC(=O)N1CCCCCNC(=O)CC1c1ccccc1 (stereo not drawn), O=C(NC1CCN(c2cnn(CC3CC3)c(=O)c2)CC1)c1ccc2c(c1)OCO2, N#Cc1ccc(CN2CCc3n[nH]c(=O)n3CC2)cc1, O=C(Nc1cccnc1)c1ccc(Cl)c(S(=O)(=O)N2CCc3ccccc32)c1, Cc1cc(C)c(S(=O)(=O)Nc2cc(-c3cn4ccccc4n3)ccc2C)cc1C, CCC(=O)N1CCCCCCN(C)C(=O)[C@@H]2CCC[C@@H]21, COc1cc(-c2ccnc3nc(Cc4ccc(F)cc4)nn23)cc(OC)c1OC, CC(=O)c1cccc(NS(=O)(=O)c2cc(-c3cnc(C4CC4)o3)ccc2C)c1, COc1cccc(CNC(=O)Cn2c(SCC(=O)Nc3ccc(F)cc3)nc3ccccc32)c1, CC(Oc1ccccc1)C(=O)Nc1cnc(-c2cccc(Cl)c2)nc1 (stereo not drawn), CC(C)NC(=O)N1Cc2[nH]cnc2C[C@H]1C(=O)NCc1ccc(Cl)cc1, COCC(=O)NC1CCC12CCN(C(=O)c1ccc(C)nc1)CC2 (stereo not drawn), CCOc1cc2[nH]c(=O)n(Cc3ccc(C(=O)N4CCN(c5cccc(Cl)c5)CC4)cc3)c(=O)c2cc1OCC, Cc1cc[n+](CC(=O)Nc2cccc(C)c2)cc1, CC(=O)N1CCN(C(=O)C[C@@H]2CCNC[C@@H]2Cc2cc(CSc3ccccc3)on2)CC1, Cc1cccc(CNC(=O)c2nnn3cc(C)[nH]c(=O)c23)c1, COc1ccc(N2Cc3c(ncnc3N3CCN(Cc4ccccc4)CC3)N(C)CC2=O)cc1, O=C(c1cccc(Cl)c1)N1CCC(c2nn(Cc3ccccc3)c(=O)[nH]2)CC1, Cc1ccc2nc(-c3ccc(Cl)c(NC(=O)c4cccnc4)c3)oc2c1, c1csc(-c2cn3ccc4ccccc4c3n2)c1, Cc1cc(NC(=O)CSc2nc3c(c(=O)n2Cc2ccccc2)SC(C)C3)no1 (stereo not drawn), CCc1noc(-c2ccn3c(CNC(=O)Cc4ccccc4OC)nnc3c2)n1, Cc1nc(N2CCCC3(CN(C)C(=O)O3)C2)cc(-n2cccn2)n1 (stereo not drawn), O=S(=O)(c1cccc(F)c1)N1CCC2(CC1)CC(Cc1nc(C3CC3)no1)CCO2 (stereo not drawn), O=C(C1CC1)N(Cc1nc2ccccc2c(=O)[nH]1)Cc1cccs1, Cc1cccc(NC(=O)Cn2c(C)cc3nc4n(c(=O)c32)CCCCC4)c1C, COc1ccc(NC(=O)c2cc3n(n2)CC(c2ccc(Cl)cc2)OC3)cc1Cl (stereo not drawn), Cc1ccc2c(CC(=O)Nc3ccccc3C(F)(F)F)coc2c1C, CN(C)S(=O)(=O)N1CCCC(Cn2c(C3CC3)nc3cccnc32)C1 (stereo not drawn)

Potency, active:
CCOC(=O)N1CCc2c(sc3c2c(=O)n(CCc2ccccc2)c(=O)n3Cc2c(F)cccc2Cl)C1 2.66 µM, Oc1ccccc1-c1cc(C2=CCOCC2)c2cncn2c1 9.68 µM, O=C(CSc1nc(Nc2ccccc2)nc(N2CCOCC2)n1)Nc1cc(Cl)ccc1O 2.37 µM, Cc1ccccc1NC(=O)Nc1ccc2nc(N3CCN(C)CC3)cc(C)c2c1 1.5 µM, CCOc1ccc2[nH]c3c(NCCN(C)C)ncnc3c2c1 16.8 µM, CCN(Cc1ccccc1)C(=O)CCC[C@@H]1[C@H]2CCCN3CCC[C@@H](CN1C(=O)c1ccccc1)[C@@H]23 13.3 µM, Cc1cc(Nc2ccc(Br)cc2)n2nc(C)nc2n1 7.5 µM, CC(=O)Nc1cc(-c2ccccc2)ccc1O 4.73 µM, Cc1ccc(-c2cc(C(F)(F)F)n3ncc(C(=O)N4CCCCC4c4cccnc4)c3n2)cc1 (stereo not drawn) 1.88 µM, CCOC(=O)c1c(CN(CC)CC)n(C)c2cc(Br)c(O)cc12 9.44 µM, Oc1ccccc1Nc1nc(NCc2ccco2)c2ccccc2n1 2.99 µM, Cc1cc(C(F)(F)F)nn1CC(=O)NCCc1ncc(C)n1CC1CC1 10.6 µM, O=C(Nc1ccc2c(N3CCOCC3)ncnc2c1)c1ccc(Br)o1 2.66 µM, Cc1ccc(S(=O)(=O)N[C@@H]2CN(C)C[C@H]2CN(C)C)cc1F 15 µM, COc1ccc(-c2csc3ncnc(Cl)c23)cc1 4.22 µM, N=c1n(CCN2CCCCC2)c2ccccc2n1CC(O)COc1ccc(Cl)cc1Cl (stereo not drawn) 4.22 µM, Cc1cc(Oc2c(C(F)(F)F)oc3c(CN4CCC(C)CC4)c(O)ccc3c2=O)cc(C)c1Cl 0.75 µM, CCOc1ccc(Nc2nc(NCC3CCCO3)c3ccccc3n2)cc1 (stereo not drawn) 1.88 µM, CC1=C[C@@H](CNCc2cccnc2)[C@H](C(C)C)C[C@H]1Cc1nnc(-c2ccc([N+](=O)[O-])cc2)o1 5.31 µM, O=c1c(-c2ccc(Br)cc2)coc2c(CN3CCCCC3)c(O)ccc12 2.11 µM, CC1=C[C@@H](CNCc2cccnc2)[C@H](C(C)C)C[C@H]1Cc1nnc(-c2ccc(N(C)C)cc2)o1 5.31 µM, Cc1ccc(S(=O)(=O)NC(=O)Nc2ccc(N(C)C)cc2)cc1 1.33 µM, Cc1ccc2[nH]c(-c3ccccc3)cc(=O)c2c1 4.73 µM, CC1=C[C@@H](CN2CCC(C)CC2)[C@H](C(C)C)C[C@H]1Cc1nnc(-c2cccnc2)o1 15.3 µM, CCn1nnc(NC(=O)c2ccc(C(C)(C)C)cc2)n1 9.44 µM, Cc1ccc(Cl)cc1N1CCN(C(=O)c2cn(CC(C)C)c(=O)c3c2c2ccccc2n3C)CC1 3.35 µM
